The values that follow come from PubChem BioAssay AID2685 (National Center for Advancing Translational Sciences (NCATS), 2010).

Each structure is given as a SMILES string. Out of some 320,000 compounds screened, about 2,100 (0.66%) were called active. Not shown: some 53% with an inconclusive outcome. The sample holds actives, similar compounds and a random draw of the others, so the mix is not that of the screen. The call rests on the fitted dose curve; in most records, active means well fitted inhibition curve with a large enough effect in the signal ratio, with a control signal flat (not every such curve was filed as active); inconclusive means small, poorly fitted or top-dose-only effect, or effect the other way, or a change in a side signal; inactive means flat fitted curve, though single readings scatter; the % refers to the signal ratio.
Potency means the concentration at half of the fitted maximal effect.

The nature of the experiment: qHTS Assay for Lipid Storage Modulators in Drosophila S3 Cells.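 On cell number change: cells counted by Cell Tracker Red CMTPX staining in the red channel.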 On lipid storage change, negative = inhibition: on the % scale 0 is the no-effect control and ±100 the full control effect. The note with it: BODIPY lipid droplet fluorescence, 18-24 h, cells fed with added oleic acid; cell number change: measured here: cell count max response; series mostly up to 46.1 µM; lipid storage change, negative = inhibition: at the top concentration. A digest of the protocol: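 Drosophila S3 cells loaded with oleic acid (400 uM, as added) and compounds at several concentrations; lipid droplets imaged by 488-nm laser-scanning cytometry, 500–530 nm intensity and object ratio to cell channel. Percent activity normalized to 20 uM Triacsin C.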
For orientation: In qHTS, concentration-response curves come from the screen itself.
Turning to `CNc1nc(N)nc(-c2cc(Cl)ccc2OC)n1`, the “lipid storage change, negative = inhibition” value was 22.3% (inactive) and the cell number change turned out to be -0.358%.

In the case of `CCN(CC)C(=O)c1ccc2nc(-c3ccccc3)c(-c3ccccc3)nc2c1`, the “lipid storage change, negative = inhibition” value is 15.6% (inactive) and the cell number change stood at -0.854%.

`CCc1c(C)nc(N)n2c(SCC(=O)N3CCN(c4ccccc4F)CC3)nnc12`: the “lipid storage change, negative = inhibition” value is 0.324% (inactive) and the cell number change was -1.8%.

`Cc1nn(-c2ccccc2)c2[nH]c(=O)c(CNCCN3CCOCC3)cc12`: the Potency is 23.1 µM (active) and the cell number change was -6.25%.

As to `COc1ccc(C)cc1NS(=O)(=O)c1ccc2c(c1)N(C)CCO2`, the Potency is 20.6 µM (active) and the cell number change is 6.6%.

As for `Cc1ccc(-n2c(O)c(/C=N/n3cnnc3)c3ccccc3c2=O)cc1`, the “lipid storage change, negative = inhibition” value was 5.77% (inactive) and the cell number change turned out to be 9.27%.

Regarding `CCOC(=O)C1=NN(c2cccc(Cl)c2)C2=NC(C)=C(C(=O)OC)C(c3cccs3)N12` (centres undefined), the “lipid storage change, negative = inhibition” value was -3.04% (inactive) and the cell number change was -18.3%.

As to `COc1ccccc1NC(=O)C1CCCN(S(=O)(=O)c2ccccc2)C1` (centres undefined), the Potency was 5.8 µM (active) and the cell number change was -11%.

For the compound `Cc1nc(C)n(C(C)CC(=O)O)n1` (centres undefined), the “lipid storage change, negative = inhibition” value is -5.06% (inactive) and the cell number change came out at -20%.

Turning to `CCCCn1c(=O)nc2n(-c3ccc(Cl)cc3)c3ccccc3cc-2c1=O`, the “lipid storage change, negative = inhibition” value is 16.3% (inactive).

In the case of `O=C(N/N=C/c1ccc(O)cc1)c1csc2c1CCCC2`, the compound was called inactive.

Consider `CCOC(=O)N1CCN(C(=O)c2ccc3c(=O)n(CCc4ccc(OC)c(OC)c4)c(=O)[nH]c3c2)CC1`, for which the Potency is 1.3 µM (active) and the cell number change came to 12.7%.

As to `COCCSc1nnc(NC(=O)C(C)(C)C)s1`, the “lipid storage change, negative = inhibition” value is 13.4% (inactive) and the cell number change was determined as -0.0656%.

Regarding `CCOc1ccccc1NS(=O)(=O)c1ccc2c(c1)N(C)CCO2`, the Potency was 7.31 µM (active) and the cell number change is -20.1%.

For the compound `CC(=O)c1ccc(OCC(=O)OCC(=O)Nc2sccc2C(N)=O)cc1`, the Potency is 3.66 µM (active) and the cell number change came to -10.9%.

`Cc1ccc(S(=O)(=O)C2(C(=O)N3CCN(c4cc(C)ccc4C)CC3)CC2)cc1`: the “lipid storage change, negative = inhibition” value was 6.15% (inactive).

For the compound `Cc1cccc(NC(=O)c2cccc(N3C(=O)CCC3=O)c2)c1`, the outcome was inactive and the cell number change came to -21.8%.

As for `CCOC(=O)Cn1cc([N+](=O)[O-])c(OC)n1`, the Potency was 23.1 µM (active) and the cell number change came to -15%.

In the case of `O=C(O)c1cccc2c3c([nH]c12)CCCC3`, the “lipid storage change, negative = inhibition” value is -7.44% (inactive) and the cell number change turned out to be 23.1%.

Regarding `Cc1c(N)cccc1N`, the “lipid storage change, negative = inhibition” value was 6.46% (inactive) and the cell number change came to 16.6%.

In the case of `N=C1C(=O)OCC1c1ccccc1NC(=O)c1ccc(F)cc1` (centres undefined), the compound was classed as inactive and the cell number change is -9.08%.

Turning to `O=C1NC(c2ccccc2Cl)Nc2ccccc21` (centres undefined), the compound was classed as inactive and the cell number change is -2.9%.

As for `O=C(CCCc1ccccc1)c1ccc2c(c1)OCCO2`, the “lipid storage change, negative = inhibition” value is 5.96% (inactive) and the cell number change was -0.322%.

`N#Cc1ccccc1S(=O)(=O)N1CCN(C(=O)C2CCC2)CC1`: the “lipid storage change, negative = inhibition” value is 14.4% (inactive) and the cell number change is 17.3%.

Take `Cc1cnc(C(=O)N2CCCC(C(=O)c3cccc(OC(C)C)c3)C2)cn1` (centres undefined): the “lipid storage change, negative = inhibition” value was 2.98% (inactive) and the cell number change was -12.5%.

For `Cc1ccccc1C(=O)NNC(=O)c1ccoc1C`, the “lipid storage change, negative = inhibition” value is 13.5% (inactive) and the cell number change came to 21.8%.

For `COc1ccc(-c2csc3ncnc(N4CCN(S(=O)(=O)c5ccccc5C#N)CC4)c23)cc1`, the Potency was 7.31 µM (active) and the cell number change is -21.2%.

With `CCOC(=O)c1c(NC(=O)CSc2nnc(C)s2)sc2c1CCCCC2`, the “lipid storage change, negative = inhibition” value was -31.7% (inactive) and the cell number change is -12.5%.

In the case of `COc1cccc(CNC(=O)c2ccc(NC(=O)CC3SC(N4CCCCC4)=NC3=O)cc2)c1` (centres undefined), the “lipid storage change, negative = inhibition” value was -26.4% (inactive) and the cell number change is 11.7%.

Regarding `CN(CC(=O)Nc1cccc(F)c1)C(=O)c1cc(-c2ccccc2)nc2ccccc12`, the lipid storage change, negative = inhibition is 3.36% [at 0.0737 µM] (inactive).

As for `Cc1nc(NCC2CCCO2)c2nnn(Cc3c(F)cccc3Cl)c2n1` (centres undefined), the “lipid storage change, negative = inhibition” value is 5.75% (inactive) and the cell number change is -5.53%.

Turning to `CCC1CCCCN1C(=O)c1sc2nc(C)nc(N(CC)CC)c2c1C` (centres undefined), the “lipid storage change, negative = inhibition” value is 7% (inactive) and the cell number change is 9.48%.

With `Cc1ccc(NC(=O)c2ccc(CN3CCc4ccccc4C3)cc2)cc1`, the “lipid storage change, negative = inhibition” value was 9.69% (inactive) and the cell number change came out at 6%.

On to `O=C(NC1(C(=O)NC2CCCCC2)CCCCC1)c1ccc2c(c1)OCO2`, for which the result was inactive and the cell number change was 4.66%.

Regarding `Cc1ccccc1OCCNc1ccc(C(F)(F)F)cc1[N+](=O)[O-]`, the “lipid storage change, negative = inhibition” value is -9.82% (inactive) and the cell number change was found to be -21%.

As to `OCCN1CCN(CCSc2ccccc2)CC1`, the “lipid storage change, negative = inhibition” value was 1.19% (inactive) and the cell number change was 0.698%.

Regarding `COc1ccc(CNC(=O)c2ccc3c(c2)NC(=O)C(C)S3)cc1` (centres undefined), the “lipid storage change, negative = inhibition” value is -0.216% (inactive) and the cell number change came out at -2.51%.

`O=C(NN=C1CCCC1)c1ccccc1[N+](=O)[O-]`: the outcome was inactive and the cell number change is 7.42%.

Regarding `COc1ccc(CCNC(=O)CCCOc2cc(=O)n(C)c3ccccc23)cc1OC`, the “lipid storage change, negative = inhibition” value was -2.82% (inactive) and the cell number change is 11.7%.

For the compound `Cc1ccc[n+](CC(=O)c2ccc(Br)cc2)c1`, the Potency was 11.6 µM (active) and the cell number change was 14.7%.

Turning to `CCCCC(=O)NC1(C(F)(F)F)C(=O)Nc2c1c(=O)n(C)c(=O)n2C` (centres undefined), the Potency is 18.4 µM (active) and the cell number change was -5.38%.

With `CCC(=O)Nc1ccc2oc(-c3cccnc3)nc2c1`, the “lipid storage change, negative = inhibition” value was 6.31% (inactive) and the cell number change was 17.6%.

For `COc1ccc(CNC(=O)CN2C(=O)NC(C)(c3ccc(C(C)(C)C)cc3)C2=O)cc1` (centres undefined), the “lipid storage change, negative = inhibition” value was 2.76% (inactive) and the cell number change is 5.69%.

As for `CCOC(=O)N1CCN(C(=O)CCCn2c(=S)[nH]c3ccsc3c2=O)CC1`, the “lipid storage change, negative = inhibition” value was -5.9% (inactive) and the cell number change came out at -21.6%.
